# The campaign covered roughly 1,100 compounds. About 860 (78%) were called active. About 19% were inconclusive and are not listed. The call rests on the fitted dose curve; in most records, active means well fitted activation curve with a large enough effect; inconclusive means small, poorly fitted or top-dose-only effect; inactive means flat fitted curve, though single readings scatter. So high a share suggests a set chosen from earlier hits. Some of the results follow.
# Test: qHTS of Nrf2 Activators: Hit Validation in Primary Assay; further: nearly all actives have a fitted effect of over 70% in size
# Settings: Nrf2/ARE reporter cell assay; Potency: activation; series mostly up to 46.1 µM
# How it was run: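 Luminescence from Steady-Glo lysis reagent, read after 30 min, reported ARE-luciferase activity in AREc32_fluc stable cells. Compounds were tested at several concentrations, incubated 24 h at 37 °C with 5% CO2 following overnight seeding.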
# Potency means the concentration at half of the fitted maximal effect.
row,Compound,Potency
1,O=C1C2C(C(=O)N1/N=C/c1ccc([N+](=O)[O-])o1)C1C=CC2C12CC2 (centres undefined),18.4 µM (active)
2,O=C(Nc1ccc(OC(F)F)cc1)c1ncc(Cl)c(Cl)c1Cl,16.4 µM (active)
3,COC(=O)C1=C(C)N(c2ccc(Br)cc2)C(=O)/C1=C\c1ccco1,18.4 µM (active)
4,c1ccc(-c2noc(-c3cccnc3)n2)cc1,2.59 µM (active)
5,COc1ccc(OC)c(NC(=O)C(C#N)=Cc2ccco2)c1,6.51 µM (active)
6,O=C1N/C(=N\N=C\c2ccco2)SC1Cc1ccc(F)cc1 (centres undefined),0.731 µM (active)
7,NC(=O)c1nc(Nc2ccccc2)sc1NC(=O)c1c(F)cccc1F,2.59 µM (active)
8,Cc1nn(-c2cccc(C(F)(F)F)c2)c(=O)c2ccccc12,3.66 µM (active)
9,Clc1ccc(C=Cc2ccccn2)c(Cl)c1,3.66 µM (active)
10,Oc1ccc(Cl)cc1N=Cc1sc2ccccc2c1Cl,6.51 µM (active)
11,COc1cc(-c2noc(-c3cccs3)n2)cc(OC)c1OC,13 µM (active)
12,CCOC(=O)c1sc(NC(=O)c2ccccc2F)c(C(N)=O)c1C,2.31 µM (active)
13,O=C(CCS(=O)(=O)c1ccccc1)Nc1nc(-c2ccccn2)cs1,18.4 µM (active)
14,Cc1ccc2c(N)c(C(=O)c3ccccc3)sc2n1,14.6 µM (active)
15,Nc1c(C(=O)Nc2ccccc2Br)sc2nc(-c3cccs3)ccc12,14.6 µM (active)
16,O=C(NNC(=O)C12CC3CC(CC(C3)C1)C2)c1cccc([N+](=O)[O-])c1,inactive
17,COCCn1c(C(F)(F)F)ccc(NC(=O)c2ccccc2)c1=O,2.31 µM (active)
18,COc1ccccc1Cc1c(-c2ccco2)nc2c3ccccc3ccn12,7.31 µM (active)
19,O=C(/C=C/c1ccc(-c2ccccc2[N+](=O)[O-])o1)c1ccccc1,3.66 µM (active)
20,O=C(CSc1nc2cc(Cl)ccc2s1)c1ccco1,1.84 µM (active)
21,CC(=NNc1ccc2ccccc2n1)c1ccccc1O,3.66 µM (active)
22,COc1ccc(OC)c(/C=C(\C#N)c2nc(-c3ccc(F)cc3)cs2)c1,2.59 µM (active)
23,O=C(Nc1ncc2c(n1)-c1ccccc1CC2)c1cccs1,2.31 µM (active)
24,O=C(/C=C/c1ccccc1)Nc1nc(-c2cccs2)ns1,2.59 µM (active)
25,COc1nc2ccc(C)cc2cc1-c1noc(-c2ccccc2)n1,2.59 µM (active)
26,Oc1ccc(Br)cc1-c1cc(-c2ccco2)[nH]n1,3.66 µM (active)
27,Cc1ccc(S(=O)(=O)c2nc(S(C)(=O)=O)sc2N2CCN(C)CC2)cc1,5.17 µM (active)
28,Cc1nc(NC(=O)c2ccc(Br)o2)ccc1Br,9.2 µM (active)
29,COC(=O)c1sccc1NC(=O)c1cccc(F)c1,18.4 µM (active)

# — PubChem BioAssay AID651593 (National Center for Advancing Translational Sciences (NCATS), 2012)
